Assay results from PubChem BioAssay (NCI).
Compounds without any hit were thinned out: in the full panel of roughly 83,000, 20% have a hit.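 Activity criterion: percent growth below 10, measured after cells in 96-well plates were exposed to a single compound concentration for 48 hours.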 Unmarked numbers belong to inactive results. Active and inactive are the calls of the source.

What was measured:
Test in all cases: NCI-60 one-dose screen, 48 h (100 = growth as untreated, 0 = no growth, -100 = all killed)
SK-MEL-2 melanoma = details: 10 µM unless noted
EKVX NSCLC = details: 10 µM unless noted
SN12C renal = details: 10 µM unless noted
UO-31 renal = details: 10 µM unless noted
TK-10 renal = details: 10 µM unless noted
ACHN renal = details: 10 µM unless noted
CAKI-1 renal = details: 10 µM
CCRF-CEM leukemia = details: 10 µM unless noted
MOLT-4 leukemia = details: 10 µM unless noted
SR leukemia = details: 10 µM unless noted
RPMI-8226 leukemia = details: 10 µM unless noted
OVCAR-8 ovarian = details: 10 µM unless noted
OVCAR-5 ovarian = details: 10 µM unless noted
SK-OV-3 ovarian = details: 10 µM unless noted
IGROV1 ovarian = details: 10 µM unless noted
OVCAR-3 ovarian = details: 10 µM unless noted
HS 578T breast = details: 10 µM unless noted
NCI/ADR-RES ovarian = details: 10 µM unless noted
OVCAR-4 ovarian = details: 10 µM unless noted
A498 renal = details: 10 µM unless noted

| SMILES | growth (SK-MEL-2 melanoma) | growth (EKVX NSCLC) | growth (SN12C renal) | growth (UO-31 renal) | growth (TK-10 renal) | growth (ACHN renal) | growth (CAKI-1 renal) [%] | growth (CCRF-CEM leukemia) | growth (MOLT-4 leukemia) | growth (SR leukemia) | growth (RPMI-8226 leukemia) | growth (OVCAR-8 ovarian) | growth (OVCAR-5 ovarian) | growth (SK-OV-3 ovarian) | growth (IGROV1 ovarian) | growth (OVCAR-3 ovarian) | growth (HS 578T breast) | growth (NCI/ADR-RES ovarian) | growth (OVCAR-4 ovarian) | growth (A498 renal) |
| --- | --- | --- | --- | --- | --- | --- | --- | --- | --- | --- | --- | --- | --- | --- | --- | --- | --- | --- | --- | --- |
| COc1ccc(Cn2cc3c(c2-c2cc(OC)c(OC)c(OC)c2)CCCc2cnoc2-3)cc1 | 54.9% | 40.2% | 36.3% | 30.7% | 67.5% | 36.3% | 19.6 | 15.8% | 8.85% (active) | 13.4% | 23.4% | 43% | 34.9% | 58% | 22.1% | 4.45% (active) | 22.1% | 15.5% | – | – |
| N#C/C(=C\c1ccc(Cl)cc1Cl)C(N)=O | 106% | 105% | 98.3% | 94.4% | 102% | 101% | 90.8 | 89.7% | 109% | 80.5% | 111% | 106% | 99.7% | – | 102% | – | 99% | 107% | 107% | – |
| CC[C@@](C)(NC(=O)C(C)(C)NC(=O)[C@@H](NC(=O)[C@@H]1CCCN1C(=O)C(C)(C)NC(=O)[C@H](CC(C)C)NC(=O)CNC(=O)C(C)(C)NC(=O)[C@@H](NC(=O)C(C)(C)NC(=O)[C@H](CCC(N)=O)NC(=O)[C@H](C)NC(=O)C(C)(C)NC(=O)[C@H](C)NC(=O)C(C)(C)NC(=O)[C@@H]1CCCN1C(=O)C(C)(C)NC(C)=O)C(C)C)C(C)C)C(=O)N[C@@H](CCC(N)=O)C(=O)N[C@@H](CCC(N)=O)C(=O)N[C@H](CO)Cc1ccccc1 | -9.91% [4.25 µM] (active) | 71.6% [4.25 µM] | 12.8% [4.25 µM] | 89.5% [4.25 µM] | 90% [4.25 µM] | – | – | 35.6% [4.25 µM] | 8.53% [4.25 µM] (active) | 22.2% [4.25 µM] | -10.5% [4.25 µM] (active) | 94.5% [4.25 µM] | 44.9% [4.25 µM] | 31.3% [4.25 µM] | 42.6% [4.25 µM] | 14.6% [4.25 µM] | 52.1% [4.25 µM] | 100% [4.25 µM] | 59.2% [4.25 µM] | 54.9% [4.25 µM] |
| CC(C)=CCc1c2c(c(O)c3c1O[C@]14C(=C[C@@H]5C[C@H]1C(C)(C)O[C@@]4(C/C=C(/C)C(=O)O)C5=O)C3=O)CC(O)C(C)(C)O2 (stereo partly drawn) | -71.3% (active) | -32.5% (active) | 12.9% | -57.1% (active) | – | -11% (active) | – | 5.72% (active) | -7.09% (active) | -5.31% (active) | -18.5% (active) | -25.1% (active) | -10.7% (active) | 30.4% | 5.2% (active) | -96.4% (active) | 15.7% | 18% | 18.7% | -75.6% (active) |
| N/C(=N\OC(=O)CSc1nc2ccccc2s1)c1ccc2ccccc2c1 | 102% | 91.8% | 95.2% | 78.6% | 118% | – | 85.8 | – | 99.2% | 117% | 110% | 98.8% | 98.9% | 101% | 97.3% | 116% | 105% | 104% | 109% | – |
| COc1ccc(-c2oc3cc(O)cc(O)c3c(=O)c2OC)cc1O | 13.2% | 38.7% | – | 26.2% | 52.3% | 34.1% | 14.9 | 2.67% (active) | 21.4% | 11% | 17.4% | 26.8% | 59.8% | 19.2% | 39.8% | -7.51% (active) | 11.2% | 15.4% | 46.2% | -6.41% (active) |
| CC(C)=CCc1c(O)c(CC=C(C)C)c2c(c1O)C(=O)C1=C[C@@H]3C[C@H]4C(C)(C)O[C@@](C/C=C(\C)C(=O)O)(C3=O)[C@@]14O2 | -53% (active) | -3.05% (active) | 12.3% | -30.9% (active) | – | -0.932% (active) | – | 1.76% (active) | 1.93% (active) | -4.41% (active) | -23.1% (active) | 10.1% | 8.41% (active) | 42.4% | -21.8% (active) | -55% (active) | 27.7% | 10.7% | 33.2% | -31.6% (active) |
| Cc1cc(O)c(=O)cc2c1C[C@H]1CC(C)(C)/C=C/C[C@]3(C)Oc4cc(=O)c(O)cc(C)c4C[C@H]3C[C@H](O)[C@@]1(C)O2 | -27.1% (active) | 3.91% (active) | 6.41% (active) | -15.8% (active) | -1.4% (active) | -3.47% (active) | – | 4.82% (active) | 2.51% (active) | 4.18% (active) | -0.673% (active) | 2.98% (active) | 26.9% | -14.3% (active) | 6.73% (active) | – | 18.7% | 1.38% (active) | 9.74% (active) | -7.88% (active) |
